PubChem BioAssay AID1259372 (The Scripps Research Institute Molecular Screening Center, 2018)
Out of some 4,700 compounds screened, about 760 (16%) were called active. These entries were drawn from the full list. A number with no mark means an inactive call.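 The calls were made as follows: active = inhibition above a cutoff derived from the DMSO control wells (cut at about 28% in these data); inactive = the rest.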

Biological target: Microphthalmia-associated transcription factor (Homo sapiens) (UniProt O75030)
Assay: blockers of human MITF dimerization – biochemical, AlphaScreen, triplicate, confirmation (AID 1259372)
Conditions: AlphaScreen MITF homodimerization, biotin/His-MITF beads; at 2.6 µM; active compounds read high

Microphthalmia-associated transcription factor (Homo sapiens), sequence (O75030 whole entry, looked up): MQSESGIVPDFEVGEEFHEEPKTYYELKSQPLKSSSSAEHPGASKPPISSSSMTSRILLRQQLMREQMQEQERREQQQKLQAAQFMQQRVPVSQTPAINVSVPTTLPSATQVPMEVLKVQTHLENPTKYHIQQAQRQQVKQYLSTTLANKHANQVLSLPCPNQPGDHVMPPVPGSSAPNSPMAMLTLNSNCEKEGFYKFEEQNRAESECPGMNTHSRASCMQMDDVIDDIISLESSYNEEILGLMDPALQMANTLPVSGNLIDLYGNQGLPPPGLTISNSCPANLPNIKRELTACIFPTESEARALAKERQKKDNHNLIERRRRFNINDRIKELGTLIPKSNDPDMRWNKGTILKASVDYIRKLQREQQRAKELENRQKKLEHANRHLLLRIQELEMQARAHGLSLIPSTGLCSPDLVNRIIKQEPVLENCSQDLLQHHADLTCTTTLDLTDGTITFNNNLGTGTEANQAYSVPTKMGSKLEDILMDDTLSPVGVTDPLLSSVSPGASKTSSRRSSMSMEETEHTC

| Structure (SMILES) | inhibition |
| --- | --- |
| CN1CCC(N(C)c2ncnc3scc(-c4ccc(Cl)cc4)c23)CC1 | -5.93% |
| CCC(C)N1CCN(Cc2cccc(OC)c2)CC1 (stereo not given) | 13.4% |
| CSc1ccccc1NC(=O)CN(C)CC(=O)Nc1ccc(C#N)c(Cl)c1 | 4.26% |
| CCC(C)N1CCN(Cc2ccc(SC)cc2)CC1 (stereo not given) | 3.6% |
| COc1cc(NC(=O)CCc2nc(C3=CCN(C)CC3)no2)cc(OC)c1OC | 66.9% (active) |
| CCOC(=O)C1C2NC(=S)N(c3ccc(F)cc3)C1(C)Oc1c(OCC)cccc12 (stereo not given) | 24.2% |
| CCOC(=O)C1C2NC(=S)N(CC)C1(C)Oc1ccc(Cl)cc12 (stereo not given) | 33.4% (active) |
| COc1ccc(CN2CCN(Cc3ccccc3)CC2)cc1C | -1.48% |
| CCC(CC)N1CCN(Cc2ccc(F)cc2)CC1 | 3.06% |
| Fc1ccccc1CN1CCN(Cc2ccccc2F)CC1 | 4.39% |
